Structures are written as SMILES. A number with no mark means an inactive call.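 How the source made its calls: active means inhibition over a set limit, the all-compound mean plus 3 SD, in both replicate runs; inconclusive means over that limit in just one replicate run; inactive means at or under that limit in both runs.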

The assay can be described thus: RAM pathway blockade in budding yeast – dse1pr::URA3 reporter, 5-FOA selection, pilot screen (AID 869).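 Further: 0% = DMSO wells with no growth and 100% = 10 µM 1-NA-PP1 with full growth; RAM network block rescues cells from 5-FOA so hits raise OD615 growth.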 Particulars: S. cerevisiae dse1pr::URA3 5-FOA growth, OD615, 2 d; at 10 µM; stronger effect = higher value; strain carries analog-sensitive mutant Cbk1 kinase.
With `COC(=O)c1ccsc1NC(=O)c1ccc(Cl)s1`, the inhibition is 3.58%.

Turning to `COC(=O)C1C(=O)c2c([nH]c(C(=O)OC3CCCCC3)c2C)CC1C` (stereo not given), the inhibition is 0.105%. Regarding `Cc1cc(-c2nnco2)c(C)n1-c1ccc(F)cc1`, the inhibition is 0.83%. The result for `O=C1CCCCC(=O)N(c2ccccc2)c2ccccc21` reads 1.74%; that for `CCOC(=O)N1CCN(C(=O)Cn2ncc3c2-c2ccccc2OC3)CC1`, 0.82%; that for `COCc1cc(C)nc2sc3c(=O)n(Cc4ccco4)nnc3c12`, 4.2%. The result for `O=C1c2ccccc2C(=O)N1CCCc1nc2ccccc2c(=O)n1Cc1ccco1` reads 3.96%. For the molecule `CS(=O)(=O)c1ccc2nc(NC(=O)C3CCCCC3)sc2c1`, the inhibition was 0.96%. As to `CC(=O)Oc1cccc(N2C(=O)C3CC=C(Cl)CC3C2=O)c1` (stereo not given), the inhibition was 2.81%. For `Cc1cccc(-n2ncc3c(N4CCC(C)CC4)ncnc32)c1`, the inhibition was -0.31%. The result for `CCOc1ccc(C2c3c(oc4ccccc4c3=O)C(=O)N2c2ccc(C)cn2)cc1OC` (stereo not given) reads 1.88%; that for `COc1ccc(N2C(=O)C(CC(=O)O)S/C2=C\C(C)=O)cc1` (stereo not given), 0.95%; that for `Cn1c(Cn2c(=O)sc3ccccc32)nnc1SCC(=O)NCc1ccccc1`, 3.87%. In the case of `O=C(CCNS(=O)(=O)c1cccc2nonc12)NCc1cccs1`, the inhibition was 2.46%.

Turning to `O=C(CN(Cc1ccc(F)cc1)S(=O)(=O)c1ccccc1)N1CCCCC1`, the inhibition was 0.975%. For `O=C1C2C(c3ccccc3)C=CC(c3ccccc3)C2C(=O)N1CCO` (stereo not given) the value was 0.33%; for `COC(=O)c1cn(NC(=O)c2ccc3c(c2)OCO3)c(=O)c2ccccc12`, 1.44%; for `CCCCS(=O)CC(CS(=O)CCCC)OC(=O)c1ccccc1` (stereo not given), 0.405%.

With `Cc1ccc(-n2c3c(cc(C(=O)N4CCN(C)CC4)c2=O)C(=O)CC(C)(C)C3)cc1`, the inhibition is 1.48%. For `CC(C)CCn1c(SCC(N)=O)nc2c1c(=O)n(C)c(=O)n2C`, the inhibition is -0.76%.

As for `CCOc1ccc(C(=O)NCc2ccncc2)cc1OCC`, the inhibition is 2.33%. Regarding `COc1cc(OC)nc(NC(=O)C(C)C)n1`, the inhibition was 1.01%.

Consider `COc1ccc(NC(=O)c2c(NC(=O)CNCc3ccco3)sc3c2CCC3)c(OC)c1`, for which the inhibition is 1.43%. The result for `CC(=O)Nc1ccc(S(=O)(=O)N2CCN(c3ccc(C)c(Cl)c3)CC2)cc1` reads 1.71%; that for `Cn1c(Cn2c(=O)sc3ccccc32)nnc1SCC(=O)NCCc1ccccc1`, 2.5%; that for `CCOCCn1c(COc2ccccc2)nc2ccccc21`, 1.88%. The result for `COc1ccc(COC(=O)C2=C(C)NC(=O)NC2c2ccc(O)c(OC)c2)cc1` (stereo not given) reads 0.34%.

With `CCCOc1ccc(C2c3c(oc4cc(C)c(C)cc4c3=O)C(=O)N2CCCN2CCOCC2)cc1` (stereo not given), the inhibition is 0.075%.

Consider `CCCCOC(=O)Nc1ccc(S(=O)(=O)Nc2cc(C)nc(C)n2)cc1`, for which the inhibition was 1%. For `O=S(=O)(NCCO)c1cccc2cccnc12` the value was 1.24%; for `CC(C)(C)C1(C)OC(C(N)=O)C(C(N)=O)O1` (stereo not given), 0.785%.

In the case of `COc1ccc(-c2cn3c(C)c(C(=O)N4CCN(c5ccccc5)CC4)sc3n2)cc1`, the inhibition was 1.88%. The result for `Cc1ccccc1OCC(O)Cn1c(NCCN(C)C)nc2c1c(=O)n(C)c(=O)n2C` (stereo not given) reads 2.01%; that for `CCNc1nc(NCC)nc(-n2nc(C)cc2C)n1`, 0.2%. `Cc1nc2scc(-c3cccs3)c2c(=O)o1`: the inhibition was 1.73%. The result for `CC1COC2C(O1)N(S(C)(=O)=O)CCN2S(C)(=O)=O` (stereo not given) reads 0.68%; that for `O=C(NCCN1C(=O)C2C3C=CC(C3)C2C1=O)NCc1ccccc1` (stereo not given), 1.61%; that for `COC(=O)Cn1c(CCC(=O)O)ccc1-c1ccccc1`, 0.12%. The result for `COC(=O)C1C2C=CC3(CN(c4ccc(Cl)c(F)c4)C(=O)C13)O2` (stereo not given) reads 1.67%. The result for `Cc1cnn(-c2ccc3nnc(-c4ccc(Br)cc4)n3n2)c1` reads 1.4%.

Values taken from PubChem BioAssay.
